Measurements taken from PubChem BioAssay (NCI).
About 83,000 compounds went through this panel and 20% of them were active in at least one assay; those are over-represented in the sample as a whole.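 96-well plates, one dose, 48 hours. Percent growth reported; active if below 10.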 A number with no mark means an inactive call. Calls of active or inactive are those of the source.

Assays:
Experiment in all cases: NCI-60 one-dose screen, 48 h (100 = growth as untreated, 0 = no growth, -100 = all killed)
Conditions in all cases: 10 µM unless noted
SK-MEL-2 melanoma = system: SK-MEL-2 melanoma
EKVX NSCLC = system: EKVX NSCLC
SN12C renal = system: SN12C renal
UO-31 renal = system: UO-31 renal
TK-10 renal = system: TK-10 renal
ACHN renal = system: ACHN renal
A498 renal = system: A498 renal
CCRF-CEM leukemia = system: CCRF-CEM leukemia
MOLT-4 leukemia = system: MOLT-4 leukemia
SR leukemia = system: SR leukemia

Row | SMILES | growth (SK-MEL-2 melanoma) | growth (EKVX NSCLC) | growth (SN12C renal) | growth (UO-31 renal) | growth (TK-10 renal) | growth (ACHN renal) | growth (A498 renal) | growth (CCRF-CEM leukemia) | growth (MOLT-4 leukemia) | growth (SR leukemia)
1 | C(=C\c1cn(-c2ccccc2)nc1-c1ccccc1)/c1nnc(-c2c[nH]c3ccccc23)o1 | 86% | 50.8% | 27.9% | 73.2% | 22.8% | 40% | 109% | 78.8% | 69.4% | 48.1%
2 | C#C[C@@]1(O)[C@@H](CO)O[C@@H](n2cc(Cl)c3c(N)ncnc32)[C@@H]1O | -20.6% (active) | -32.4% (active) | 1.7% (active) | -60.1% (active) | -3.3% (active) | -12.5% (active) | -68.8% (active) | 5.93% (active) | 1.07% (active) | 0.983% (active)
3 | CSc1nc(-c2ccco2)c2c(N)[nH]nc2n1 | 99.3% | 81.2% | 109% | 88.3% | 105% | 101% | 66.4% | 111% | 82.7% | 76.1%
4 | COc1ccccc1-c1ccc2nc(NC(=O)Nc3cc(C(F)(F)F)cc(C(F)(F)F)c3)sc2c1 | -14.1% (active) | 10.7% | 13% | 13.1% | 9.11% (active) | 8.64% (active) | -26.7% (active) | 0.889% (active) | -15.7% (active) | -23.8% (active)
5 | COc1ccc(-c2cs/c(=N\N=C\c3ccc(O)cc3O)n2/N=C/c2ccc(O)cc2O)cc1 | -28.4% (active) | 7.59% (active) | 4.01% (active) | -65% (active) | -31.3% (active) | -34.3% (active) | -6.11% (active) | 2.63% (active) | -35.3% (active) | 6.76% (active)
6 | O=C(O)c1cn(C2CC2)c2cc(N3CCN(C(=O)CSc4nnc(-c5ccc(Cl)cc5)n4-c4ccccc4)CC3)c(F)cc2c1=O | 104% | 111% | 102% | 84.7% | 99.4% | 108% | 67.8% | 84.3% | 103% | 89.9%
7 | C=C1C(=O)O[C@H]2[C@H]1CC/C(COC(=O)CCC(=O)OC/C1=C/CC[C@@]3(C)O[C@H]3[C@H]3OC(=O)C(=C)[C@@H]3CC1)=C\CC[C@@]1(C)O[C@@H]21 | 60.8% | 44.5% | 5.32% (active) | 0.355% (active) | 25% | -21.8% (active) | 114% | -8.57% (active) | 1.24% (active) | 0.484% (active)
8 | O=CN1N=C(c2ccc(F)cc2)CC1c1cccc(Nc2ccnc3cc(C(F)(F)F)ccc23)c1 (stereo not given) | 54.2% | 50.6% | 81% | 44.6% | 62.7% | 54.4% | 49.6% | 44.8% | 23.1% | 20.2%
9 | Cc1ccc(C2=N[C@H]3CCC[C@@H]3N(c3ccccc3)C(C(Cl)Cl)=N2)cc1 | 96.8% | 98.4% | 107% | 81.9% | 100% | 98% | 112% | 96.4% | 94.3% | 95.8%
10 | N#Cc1c(-c2ccc(F)cc2)nc(N=Nc2c(O)[nH]c3ccc(Cl)cc23)nc1N1CCOCC1 | 64% | 72.5% | -9.86% (active) | 6.44% (active) | 11.6% | 14.6% | 51.2% | 58.7% | 48.5% | 47%
11 | CN1CCN(C(=O)[C@@]2(C)CC[C@]3(C)CC[C@]4(C)C(=CC[C@@H]5[C@@]6(C)CC[C@H](OC(=O)c7cccnc7)C(C)(C)[C@@H]6CC[C@]54C)[C@@H]3C2)CC1 | 101% | 76.3% | 80.4% | 74.1% | 116% | 77.7% | 92.1% | 1.45% (active) | 31.9% | -26.9% (active)
12 | Cn1c2ccccc2c2c(OC(=O)c3ccccc3)c3c(nc21)-c1ccccc1C3 | 81.1% | 86% | 98.1% | 79.9% | 124% | 97.1% | 119% | 98.8% | 96.3% | 91.7%
13 | COc1cc(/C=C/CO)cc(OC)c1O[C@@H]1O[C@H](CO)[C@@H](O)[C@H](O)[C@H]1O | 108% | 95% | 96.8% | 97.1% | 98.7% | 109% | 77.2% | 96.2% | 94.8% | 95.2%
14 | COc1ccc2oc(=O)cc(-c3nc4ccc(N)cc4[nH]3)c2c1 | 89.5% | 82.2% | 92.4% | 44.9% | 96.5% | 79.9% | 61.5% | 108% | 73.4% | 76.1%
15 | COc1ccc2[nH]c(-c3ccccc3)c(C=C(C#N)C#N)c2c1 | 24.1% | 33.3% | 59% | 53.1% | 41.5% | 54.2% | 21% | 2.26% (active) | 0.472% (active) | -5.05% (active)
16 | S=C(Nc1ccc(Cl)cc1)c1ccccn1 | 92.1% | 87.9% | 99.3% | 71.5% | 110% | 99% | 69.2% | 99.4% | 101% | 102%
17 | O=C1CCc2ccccc2N1 | 101% | 75.5% | 99.1% | 90.3% | 88.2% | 100% | 111% | 107% | 110% | 93.5%
18 | COc1ccc(C(=O)c2cc(OC)c(OC)c(OC)c2)cc1OC(=O)C(Cl)(Cl)Cl | 29.8% | 61.3% | 30.9% | 39.1% | 65.6% | 31.8% | 46.5% | 8.37% (active) | 11.8% | 6.59% (active)
19 | Cc1[nH]c(N=Nc2ccccc2)nc1N=Nc1ccccc1 | 39.8% | 20.5% | 39.2% | -22% (active) | 13.1% | 7.3% (active) | 35% | -24.1% (active) | 13.8% | 23.1%
20 | CCCNc1nc(C)[nH]c(=O)c1S | 95.6% | 120% | 186% | 90.8% | 135% | 94.7% | 180% | 106% | 96.3% | 101%
21 | Nc1c(C(=O)Nc2cccc3ccccc23)sc2nc3c(cc12)CCCCC3 | 50.5% | 40.4% | 43.4% | 51.9% | 62.8% | 53.6% | -1.52% (active) | 9.18% (active) | 15.9% | 19.9%
22 | CCOCc1nc2ccccc2c(=O)[nH]1 | 113% | 95.8% | 98% | 92.9% | 102% | 105% | 105% | 97.1% | 105% | 103%
23 | CC1(c2ccccc2Cl)NC(=O)NC1=O (stereo not given) | 95.6% | 105% | 105% | 94% | 90% | 108% | 94.9% | 101% | 94.5% | 98.5%
24 | OCCNc1nc(NCCO)nc(Nc2ccc(C3=NN(c4cc(Cl)cc(Cl)c4)C(c4ccccc4)C3)cc2)n1 (stereo not given) | 40.4% | 59.4% | 55% | 56.9% | 74.1% | 42.2% | 85.1% | 24.3% | 20.5% | 5.4% (active)
25 | CCOC(=O)/C(=C/c1c(-c2ccccc2)[nH]c2ccccc12)C(=O)c1ccc(Cl)cc1 | 61.8% | 30.6% | 56% | 57.9% | 82.2% | 19.3% | 73.7% | 14.5% | 1.71% (active) | 9.07% (active)
26 | N#Cc1c(NC(=O)c2cccs2)[n+]([O-])c2cc(C(F)(F)F)ccc2[n+]1[O-] | 55.8% | 87.1% | 108% | 80.5% | 104% | 102% | 123% | 94.7% | 75.9% | 79.8%
27 | Nc1c(C(=O)Nc2ccccn2)sc2nc3c(cc12)CCCCC3 | 44.2% | 37.8% | 39.4% | 49% | 71.9% | 52.6% | 25.9% | 6.92% (active) | 15.5% | 8.04% (active)
